# Sampled rows, rich in hits. Any-hit rate of the full collection: about 7.3%.
# HCMV antiviral: blocks human cytomegalovirus replication. activity change, negative = inhibition, % at 57.5 µM. HFF cells, HCMV-luciferase reporter, 72 h; hits give low values. 410,000 compounds, 4.5% hits; in the data active = activity change below about -60%; inconclusive = no clear call, values can overlap the other calls; inactive = above about -39%; also: % is scaled to controls: 0 for no effect and ±100 for the full control effect
#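 HFF cells seeded 16 h at 37C, treated with compounds, infected with luciferase-reporter HCMV at MOI 1 PFU/cell; luciferase read at 72 h post infection, normalized to buffer-only and Salinomycin controls.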
# HCV inh: HCV inhibition; Huh7.5.1 HCVcc-Cre infection, luciferase reporter, 44 h; Potency, µM (highest dose often 41.8 µM), without a hit: at the top dose activity change, negative = inhibition, usual class: inhibitors; 340,000 compounds, 3.4% hits; AID 651820; also: potency is read from the fitted curve at half-maximal effect; % is scaled to controls: 0 for no effect and ±100 for the full control effect
#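 1,000 cells/well; 4 h culture; + compound; + HCVcc-Cre (~0.5 moi); 44 h; luciferase substrate, RT 15 min; read 15 sec.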
# Vaccinia Venus: vaccinia inhibition (Venus reporter); AID 720580; Potency, µM (top dose mostly 36.5 µM), without a hit: at the top dose activity change, negative = inhibition, most hits filed as inhibitors; Vaccinia virus Venus reporter expression, fluorescence; 330,000 compounds, 0.46% hits; calls by dose curve; tested in A549 cells; also: potency is read from the fitted curve at half-maximal effect; % is scaled to controls: 0 for no effect and ±100 for the full control effect; nearly all actives have a fitted effect of over 30% in size
# Vaccinia mCherry: inhibitors of vaccinia virus infection (mCherry reporter signal). Vaccinia virus mCherry reporter infection, fluorescence. Potency, µM (titrated, usually from 36.5 µM), for the others: at the highest dose activity change, negative = inhibition, hits mostly inhibitors. 310,000 compounds, 0.63% hits; calls by dose curve; tested in A549 cells; also: potency is read from the fitted curve at half-maximal effect; % is scaled to controls: 0 for no effect and ±100 for the full control effect; nearly all actives have a fitted effect of over 35% in size
# FMDV antiviral: foot and mouth disease virus antiviral activity; Potency, µM (highest dose often 57.9 µM), for inactives: at the top dose activity change, negative = inhibition, hits mostly inhibitors; 410,000 compounds, 1.2% hits; AID 1159524; FMDV antiviral cell-based qHTS; calls by dose curve; tested in HEK293T cells; also: read-out not given here; potency is read from the fitted curve at half-maximal effect; % is scaled to controls: 0 for no effect and ±100 for the full control effect; nearly all actives have a fitted effect of over 45% in size
# HCV confirm: confirmation of hepatitis C virus inhibitors; HCVcc-Cre infectious virus cell assay, luciferase, inhibition; Potency, µM (highest dose often 41.8 µM), for the others: at the highest dose activity, negative = inhibition, most hits filed as inhibitors; 640 compounds, 78% hits; shares compounds with HCV inh; also: potency is read from the fitted curve at half-maximal effect; nearly all actives have a fitted effect of over 80% in size
# HCV cytotox: host cell cytotoxicity counter-screen for HCV inhibitors | 640 compounds, 22% hits | HCV host cell line cytotoxicity counterscreen | shares compounds with HCV inh | Potency, µM (doses to about 41.8 µM), without a hit: top-dose activity change, negative = cytotoxicity, hits mostly inhibitors | AID 720576;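 also: potency is read from the fitted curve at half-maximal effect; 44 h compound exposure; % is scaled to controls: 0 for no effect and ±100 for the full control effect; nearly all actives have a fitted effect of over 55% in size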
# Numbers without * were called inactive; i = inactive; ? = inconclusive; · = not tested or not shown. Unless noted, calls follow the shape of the dose curve; as a rule, active = well fitted curve in the direction sought with a large enough effect; inconclusive = small, poorly fitted or top-dose-only effect, or another doubt; inactive = no such curve, though single readings can be large; an effect the other way counts as inactive or inconclusive.
SMILES,HCMV antiviral,HCV inh,Vaccinia Venus,Vaccinia mCherry,FMDV antiviral,HCV confirm,HCV cytotox
FC(F)Oc1ccc(C2=Nn3c(nnc3-c3ccccc3Cl)SC2)cc1OCC1CC1,21,·,·,·,0%,·,·
O=C(NCc1ccccc1)c1cc(C2COCCN2C(=O)c2ccc(Cl)cc2)on1 (configuration not stated),1,·,-5%,-9%,-15%,·,·
NC(=S)NN=C1c2ccccc2-c2cc(Br)ccc21,-37,?,?,?,?,6.3µM*,-33%
O=C1C(c2[nH]c3ccc(S(=O)(=O)O)cc3c2O)=Nc2ccc(S(=O)(=O)O)cc21,·,·,-12%,29%,·,·,·
CN(C)C(=S)NC1CCS(=O)(=O)C1 (configuration not stated),-25,-15%,5%,4%,-4%,·,·
COc1cc(OC)c(NC(=O)CN2CCCN(Cc3ccccc3C)S2(=O)=O)cc1Cl,11,·,-2%,-2%,-6%,·,·
COc1ccc(C)cc1S(=O)(=O)Nc1cccc(-c2ccc(N3CCCC3)nn2)c1,16,·,-12%,-15%,13%,·,·
N#CC1=C(N)Oc2cc3c(cc2C1c1ccc(Cl)cc1)OCO3 (configuration not stated),-1,-27%,-15%,-19%,·,·,·
Cc1cccc(C(=O)Nc2ccc(S(=O)(=O)N3CCC(c4nc5ccccc5s4)CC3)cc2)c1,-9,·,-22%,-1%,-27%,·,·
Cc1ccc(-n2c(C)cc(C(=O)COC(=O)C3=NNC(=O)CC3)c2C)cc1,-7,6%,-17%,·,-18%,·,·
COc1cccc(NC(=O)CSC2=Nc3ccccc3N=C(c3ccc(F)cc3)C2)c1,?,·,-14%,-11%,-30%,·,·
CCc1nc2ccc(C(=O)N(C)Cc3ccco3)cn2c1N(C)CCCc1ccccc1,-31,·,-9%,i,-3%,·,·
CCOc1ccc(C2C(=O)N(C3CCCCCC3)CC(=O)N2Cc2ccccc2)cc1OC (configuration not stated),?,·,-14%,-9%,-19%,·,·
COc1cc2nc(N3CCCN(C)CC3)nc(N(C)C)c2cc1OC,·,·,-21%,-26%,·,·,·
COC(=O)C[C@]1(C(=O)OC)CN(C#N)N(c2ccc(Cl)cc2)C12c1ccccc1-c1ccccc12,-102*,5.6µM*,?,11µM*,4.5µM*,3.1µM*,7.9µM*
COc1ccc2cc3c(N)nn(C(=O)c4cccc([N+](=O)[O-])c4)c3nc2c1,-86*,-12%,-12%,-22%,1%,·,·
CN(CC(=O)NC1CCCc2ccccc21)S(=O)(=O)c1ccc2c(c1)c(=O)n(C)c(=O)n2C (configuration not stated),-9,-9%,-17%,i,-7%,·,·
CCOC(=O)c1cc(-c2ccco2)nc2c1c(C)nn2CCC#N,-10,?,?,·,0%,?,10%
Cc1cnc(CNc2ccnc(-c3cccc(NS(C)(=O)=O)c3)n2)cn1,·,·,·,·,-2%,·,·
CC(=O)N1c2ccc(S(=O)(=O)NCC3CCC(C(=O)Nc4cc(C)cc(C)c4)CC3)cc2CC1C (configuration not stated),-22,·,-26%,?,?,·,·
O=S(=O)(Nc1ccc(-c2ccc(NS(=O)(=O)c3ccccc3)cc2)cc1)c1ccccc1,-11,3.2µM*,?,-17%,15%,13µM*,2%
Clc1cccc(-c2cc3nc4c(c(N5CCOCC5)n3n2)CCCC4)c1,-20,?,-26%,?,·,14µM*,-11%
COc1ccc(CC(=O)Nc2cccc(-c3nnc(-c4ccc(C)cc4)o3)c2)cc1OC,-93*,3.2µM*,-3%,-12%,4µM*,6.3µM*,-27%
CCCn1c(N)c(C(=O)COc2ccc(Br)cc2F)c(=O)n(C)c1=O,?,?,·,·,?,22µM*,-21%
Cn1c(=O)c2c(nc(Cl)n2Cc2ccc(Cl)c(Cl)c2)n(C)c1=O,27,?,0%,i,?,·,·
SMILES,HCMV antiviral,HCV inh,Vaccinia Venus,Vaccinia mCherry,FMDV antiviral,HCV confirm,HCV cytotox
CCCOc1ccc(/C=C/c2[nH]c(=O)[nH]c(=O)c2[N+](=O)[O-])cc1OCC,0,-17%,-6%,10%,?,·,·
Cn1c2ccccc2c(=O)c2ccc(C#Cc3ccc(N)cc3)cc21,?,6.3µM*,?,?,-3%,22µM*,41%
COc1ccc(-c2nc3cnc(N(C)C)nc3n(CCc3ccccc3)c2=O)cc1,·,·,·,·,-5%,·,·
CC(C)Cc1ccc(C(C)C(=O)Nc2ccccc2O)cc1 (configuration not stated),-82*,4.5µM*,-25%,?,?,4.4µM*,10µM*
COc1ccc(C[C@H]2NC[C@H](O)[C@H]2OC(C)=O)cc1,-98*,?,0.89µM*,0.45µM*,?,7µM*,-12%
O=S(=O)(c1ccccc1)c1nnn2c1nc(NC1CCN(Cc3ccccc3)CC1)c1ccccc12,-18,8.9µM*,·,·,28%,14µM*,-11%
Cc1ccccc1OCCn1c(C)nc2ccccc21,-15,5.6µM*,-26%,-13%,-28%,·,·
O=C(NCc1ccccc1)c1c(Cl)nc(Cl)c(Cl)c1Cl,-84*,13µM*,?,-9%,-14%,·,·
Cc1nn(CC(=O)NCc2ccco2)c(=O)c2nn(-c3ccccc3)c(C)c12,8,·,-3%,-5%,-30%,·,·
CC(=O)Nc1ccc(-c2csc(NC(=O)Cc3ccccc3F)n2)cc1,34,?,-15%,?,35%,·,·
COc1cccc(C(=O)C(=O)NC(C)(C)C)c1,38,·,·,·,·,·,·
O=C(COc1ccccc1)NNc1c2ccccc2nc2ccccc12,-92*,1µM*,?,·,25µM*,1.6µM*,-94%
COc1ccc(O)c(/C=N/n2c(-c3ccco3)csc2=Nc2cccnc2)c1,40,-1%,-15%,-27%,?,·,·
CC1CN(C)C(C)CC1OC(=O)C(c1ccccc1)c1ccccc1 (configuration not stated),-6,?,·,·,-17%,25µM*,-22%
C=CCNC(=S)NNC(=O)c1cccnc1,5,7%,-3%,i,-18%,·,·
N#Cc1ccc(CN2CCN(C(=O)CCNS(=O)(=O)c3ccc(F)c(Cl)c3)CC2)cc1,-33,?,·,·,0%,·,·
Nc1sc(Cc2ccccc2)cc1C(=O)NC1CCCCC1,7,·,-4%,?,22%,·,·
CC1(C)NC(=O)N(CC(=O)Nc2nc(-c3ccc(F)cc3)cs2)C1=O,76,3.5µM*,-13%,-12%,8%,?,-5%
